Laboratory results taken from PubChem BioAssay AID1851 (National Center for Advancing Translational Sciences (NCATS), 2009).
Out of some 16,000 compounds screened, about 5,100 (32%) were called active. Roughly 25% stayed inconclusive and do not appear here. The call rests on the fitted dose curve; in most records, active means well fitted curve in the direction sought with a large enough effect; inconclusive means small, poorly fitted or top-dose-only effect, or effect the other way; inactive means no such curve, though single readings can be large or run the other way. The list shows a part of the results.

Biological target: Cytochrome P450 3A4 (Homo sapiens) (UniProt P08684)
Assay: Cytochrome panel assay with activity outcomes
Conditions: recombinant CYP, pro-luciferin dealkylation, luminescence, p450-cyp3a4; series mostly up to 57.1 µM; activity, negative = inhibition: at the top concentration
On the % scale 0 is the no-effect control and ±100 the full control effect.

Cytochrome P450 3A4 (Homo sapiens), sequence (P08684 whole entry, looked up): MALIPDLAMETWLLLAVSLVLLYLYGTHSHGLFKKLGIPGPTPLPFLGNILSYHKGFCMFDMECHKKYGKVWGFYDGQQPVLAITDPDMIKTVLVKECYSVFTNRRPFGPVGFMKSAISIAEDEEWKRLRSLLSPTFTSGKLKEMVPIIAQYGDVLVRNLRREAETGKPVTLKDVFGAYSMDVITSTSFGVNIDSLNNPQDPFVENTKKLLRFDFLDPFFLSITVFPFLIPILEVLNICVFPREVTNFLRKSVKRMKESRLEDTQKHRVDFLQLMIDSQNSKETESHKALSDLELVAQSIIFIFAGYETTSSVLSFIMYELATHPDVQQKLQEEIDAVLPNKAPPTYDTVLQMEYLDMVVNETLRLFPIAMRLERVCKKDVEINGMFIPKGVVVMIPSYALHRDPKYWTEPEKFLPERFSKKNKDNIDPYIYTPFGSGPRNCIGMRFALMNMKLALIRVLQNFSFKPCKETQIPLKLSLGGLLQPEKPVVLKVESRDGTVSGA

| Structure (SMILES) | AC50 | activity, negative = inhibition |
| --- | --- | --- |
| c1cn(-c2ccnc(-c3ccc4c(c3)OCO4)n2)cn1 | 0.631 µM (active) |  |
| CCn1c(CCCc2nc3c([nH]2)c(=O)n(C)c(=O)n3C)nc2c1c(=O)n(C)c(=O)n2C |  | -26.8% [at 11.4 µM] (inactive) |
| c1ccc(C(CCN2CC3CCC(CC3)C2)c2ccccc2)cc1 |  | -1.84% [at 11.4 µM] (inactive) |
| C[C@@H](C(=O)NCCc1c[nH]c2ccccc12)[C@H]1C[C@]1(C)[C@H](NC(=O)OCc1ccccc1)c1ccccc1 | 1.58 µM (active) |  |
| Cc1cccc(C)c1NC(=O)Nc1ccc(S(N)(=O)=O)cc1 |  | -9.51% [at 11.4 µM] (inactive) |
| O=C1Nc2ccccc2C1=Nc1cccc2ncccc12 |  | -14.3% [at 11.4 µM] (inactive) |
| CN(C)c1ccc(-c2cncnc2-n2ccnc2)cc1 | 2.51 µM (active) |  |
| COc1ccc(/C=N/NC(=O)c2sccc2OCc2ccc(F)cc2)cc1OC |  | -9.08% [at 2.29 µM] (inactive) |
| COC(=O)c1ccc(NC(=O)Cn2nc(-c3ccncc3)nc2SCC(=O)Nc2nccs2)cc1 | 2 µM (active) |  |
| COc1ccccc1-c1cc(C(=O)Nc2cc(C)n(Cc3ccc(Cl)cc3)n2)no1 | 15.8 µM (active) |  |
| O=C(NCCc1ccc(Cl)cc1)Nc1cccc(Cl)c1 | 14.1 µM (active) |  |
| Cc1ccc(-n2c(-c3ccccc3)cc(=O)nc2C)cc1 |  | -14.5% (inactive) |
| O=C(O)[C@@H]1[C@@H]2C[C@H]([C@@H](Br)[C@H]2N2C(=O)CCC2=O)[C@@H]1C(=O)O |  | 2.42% [at 11.4 µM] (inactive) |
| COc1ccc(-n2c(=O)c(-c3cccc(F)c3)nc3cncnc32)cc1 | 20 µM (active) |  |
| Cc1ccccc1-c1cncnc1NC1CCNCC1 | 15.8 µM (active) |  |
| CCCCCCCCN1C(=O)N(C)C(N(O)C(=O)NC)C1(C)C (centres undefined) | 6.31 µM (active) |  |
| NCCSC[C@H](N)C(=O)O |  | -7.49% [at 11.4 µM] (inactive) |
| O=c1sc2ccccc2n1CCCOc1ccccc1 | 17.8 µM (active) |  |
| O=C(C[N+]1(c2ccccc2)CCOCC1)c1ccccc1 |  | -14.4% [at 11.4 µM] (inactive) |
| CCCc1cc2c(cc1NC(=O)c1ccccc1Cl)OCO2 | 2.24 µM (active) |  |

| Structure (SMILES) | AC50 | activity, negative = inhibition |
| --- | --- | --- |
| Nc1ncnc2c1ncn2[C@H]1O[C@@H](C(=O)O)[C@@H](O)[C@H]1O |  | 0.186% [at 11.4 µM] (inactive) |
| S=C(NCc1ccccn1)Nc1cccc(Cl)c1 | 10 µM (active) |  |
| CCNc1ncc2nc(-c3ccc(OC)cc3)c(=O)n(Cc3ccc(F)cc3)c2n1 |  | -15% (inactive) |
| CC1(C)CCC=[N+]1[O-] |  | 16.1% (inactive) |
| C/C(=N\N1CCN(C2c3ccccc3-c3ccccc32)CC1)c1ccncc1 | 1 µM (active) |  |
| CCCCn1cnc2c(c(CC#N)nn2-c2ccccc2)c1=N |  | -13.4% [at 11.4 µM] (inactive) |
| CC(C)c1ccccc1-n1c(SCC(=O)N2CCN(c3ccccc3)CC2)nnc1-c1cccnc1 | 0.501 µM (active) |  |
| Nc1ccc(C(=O)NCC(=O)O)cc1 |  | -3.58% [at 25.6 µM] (inactive) |
| Cc1cc(/C=N/n2cnnc2)c(C)n1-c1ccc(OCc2ccccc2F)cc1 | 0.224 µM (active) |  |
| Cc1cccc(CNc2ncnc3ccc(-c4ccc(C(=O)N(C)C)cc4)cc23)c1 | 2 µM (active) |  |
| N[C@H](C(=O)O)[C@H](OCc1ccccc1)C(=O)O |  | 7.73% (inactive) |
| CN(C)c1ccc(-c2nc(Nc3ccncc3)c3ccccc3n2)cc1 | 7.94 µM (active) |  |
| CCCNC(=O)OC[C@@H]1O[C@H](CCO/N=C(\C)CCN2CCCc3nc(C)c(C)cc32)C=C[C@@H]1Oc1ccc(OC)cc1 | 3.98 µM (active) |  |
| O=c1c2cc(Br)ccc2[nH]c(=S)n1Cc1cccnc1 | 0.398 µM (active) |  |
| CCCCCC(=O)Nc1cc2[nH]c(=O)cc(COC)c2cc1C |  | -15.2% (inactive) |
| O=C(c1cnccn1)N1CCC2(CC1)CN(Cc1cc(C(F)(F)F)cc(C(F)(F)F)c1)C2 |  | -23.4% (inactive) |
| COCCNc1nc(-c2ccccc2Cl)nc2ccccc12 | 12.6 µM (active) |  |
| CC(C)(C)c1ccccc1OCCN1CCCC1 |  | -16.4% (inactive) |
| N#Cc1cccc(-c2cncnc2-n2ccnc2)c1 | 2.51 µM (active) |  |
| CN(C)S(=O)(=O)c1ccc2c(c1)/C(=C/c1cc3c([nH]1)CCCC3)C(=O)N2 | 5.01 µM (active) |  |

| Structure (SMILES) | AC50 | activity, negative = inhibition |
| --- | --- | --- |
| CCN(CC(=O)Nc1ccc2c(c1)OCCO2)C(=O)c1cccc(S(=O)(=O)N2CCOCC2)c1 |  | -20.1% [at 11.4 µM] (inactive) |
| COc1ccc2[nH]cc(CCNc3ccnc(-c4ccc5c(c4)OCO5)n3)c2c1 | 2.51 µM (active) |  |
| Cn1c(=O)c2[nH]c(CSCc3ccccc3)nc2n(C)c1=O |  | -25% [at 11.4 µM] (inactive) |
| O=C(O)C1(Nc2ccc(Cl)cc2)CCCC1 |  | -9.17% [at 11.4 µM] (inactive) |
| O=C(CCc1ccccc1)NNC(=O)c1ccco1 |  | -9.25% (inactive) |
| CCCCN(C)C(=O)c1coc(=O)c2ccccc12 |  | -9.54% (inactive) |
| CC1(C)c2ssc(=S)c2-c2ccccc2N1C(=O)CSC1=NCCS1 | 1.78 µM (active) |  |
| O=C(OCC#CCSc1nnc(-c2cccc3ccccc23)o1)c1ccco1 | 7.94 µM (active) |  |
| CO[C@H]1COC(=O)[C@H]2CCCN2C(=O)[C@@H](C)COC(=O)C/C=C\[C@@H]1C |  | -39.8% [at 11.4 µM] (inactive) |
| COCCn1c(=O)c(-c2ccccc2)nc2cnc(Nc3cccc(OC)c3)nc21 |  | -26.2% (inactive) |
| Clc1ccc(N2CCCCCC2)nn1 |  | -15.4% (inactive) |
| Cc1cccc(C)c1NC(=O)/C(C#N)=C/c1cccs1 | 20 µM (active) |  |
| Cc1cccc(OCC(=O)N2CCC(N3CCCCCC3)CC2)c1 |  | -29.2% (inactive) |
| CCCNC(=O)CSc1nc(-c2cccs2)cc(C(F)(F)F)n1 | 7.08 µM (active) |  |
| Cc1ccccc1C(=O)N/N=C/c1ccncc1 | 7.08 µM (active) |  |
| O=C(CN1CCCCC1)Nc1cccc([N+](=O)[O-])c1 |  | 22.9% (inactive) |
| O=S(Cc1ccc(Br)cc1)Cc1nnc(SCc2ccc(Cl)cc2)n1-c1ccccc1 (centres undefined) | 7.08 µM (active) |  |
| [O-][N+](CCO)(CCO)c1ncnc2nc[nH]c12 |  | -0.379% [at 11.4 µM] (inactive) |
| Cc1ccc(NC(=O)CSc2nnc(-c3ccncc3)o2)cc1 |  | -3.56% [at 2.29 µM] (inactive) |
